Results from PubChem BioAssay (NCI).
About 79,000 compounds went through this panel and 15% of them were active in at least one assay; those are over-represented in the sample as a whole. Cut-off read from the data, not from the text of the source: active = growth inhibition above about 70%; inactive = the rest. Where a SMILES comes first, the peptide text is derived from it. Bridges are numbered along the chain shown (N, C = ends). The star is where a group is joined. Cbz = O=C(OCc1ccccc1)*; OBn = c1ccc(CO*)cc1

Key:
[1] = NCI Yeast Anticancer Drug Screen. Data for the rad50 strain (AID 155);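 note: 0% = growth of vehicle-only cultures of the same strain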; conditions: S. cerevisiae rad50 strain growth inhibition; at 50.0 µM; stronger effect = higher value
Outline: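 DNA repair mutant yeast, compound exposure, growth read-out; inhibition is taken relative to vehicle.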

[2] = NCI Yeast Anticancer Drug Screen. Data for the mec2-1 strain (AID 157); conditions: S. cerevisiae mec2-1 strain, at 50.0 µM, stronger effect = higher value
Outline: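 mec2-1 yeast strain, carrying an alteration in DNA damage repair or cell cycle control, was exposed to compounds; growth inhibition was measured relative to vehicle-treated controls.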

[3] = NCI Yeast Anticancer Drug Screen. Data for the sgs1 mgt1 strain (AID 161);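 note: 0% = growth of cultures given vehicle only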; conditions: S. cerevisiae sgs1 mgt1 strain, at 50.0 µM, stronger effect = higher value
Outline: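 This yeast growth screen uses a strain with defined DNA-repair lesions; compound-treated growth is compared with vehicle-treated growth.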

[4] = NCI Yeast Anticancer Drug Screen. Data for the cln2 rad14 strain (AID 165);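 note: 0% = growth equal to vehicle treated cultures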; conditions: S. cerevisiae cln2 rad14 strain, at 50.0 µM, stronger effect = higher value
Outline: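 Yeast carrying cln2 and rad14 alterations (cell cycle control and DNA damage repair) were exposed to compounds. Growth inhibition was measured against vehicle-treated controls.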

[5] = NCI Yeast Anticancer Drug Screen. Data for the bub3 strain (AID 167); conditions: S. cerevisiae bub3 mutant strain, at 50.0 µM, stronger effect = higher value
Outline: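 In this screen, a yeast mutant lacking normal mitotic checkpoint function is challenged with compound. Relative growth versus vehicle gives the inhibition value.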

[6] = NCI Yeast Anticancer Drug Screen. Data for the mlh1 rad18 strain (AID 175); conditions: S. cerevisiae mlh1 rad18 strain growth inhibition; at 50.0 µM; stronger effect = higher value
Outline: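 Growth inhibition of the yeast strain was measured after compound exposure and expressed relative to vehicle-treated controls. The strain carries defined defects in DNA damage repair.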

Measured: growth inhibition

O=C1C2C3CCC(C3)C2N1Cc1ccccc1 (stereo unspecified)
inactive: [1] 5.8% | [2] -1.65% | [3] -2.15% | [4] -27.2% | [5] 13.6% | [6] -14.8%

C/C(C=C(C#N)C#N)=C\c1cccc(F)c1
inactive: [1] 55.7% | [2] 28.3% | [3] 50.6% | [4] 48.1% | [5] 17.5% | [6] 53.8%

COc1ccc(-c2nn(CCO)c(=O)c(C#N)c2-c2ccc(OC)cc2)cc1
inactive: [1] 28.9% | [2] 1.3% | [3] 6.65% | [4] 7.3% | [5] 13.7% | [6] 5.9%

CN(C)c1ccc(/C=N\N=C\c2ccco2)cc1
inactive: [1] 7.65% | [2] -3.2% | [3] 22.6% | [4] -40.2% | [5] -7.55% | [6] 10.1%

O=C(Cl)c1cc(-c2ccc(Cl)cc2)nc2c(-c3ccccc3)cccc12
inactive: [1] -4.05% | [2] 9.15% | [3] -9.4% | [4] -38.5% | [5] -0.35% | [6] 8.5%

COC(=O)C1CCC(=O)NCCCCC(NC(=O)C(CC(=O)OCc2ccccc2)NC(=O)OCc2ccccc2)C(=O)N1 (stereo not drawn) (Cbz-Asp(OBn)-Lys-Glu-OMe; lactam 2-3; configuration not given here)
inactive: [1] -2% | [2] 3.95% | [3] 23.3% | [4] 11.8% | [5] 28.4% | [6] -23.7%

O=C(NCCO)C(=O)NCCO
inactive: [1] 5.25% | [2] -13.3% | [3] 5.7% | [4] -9.35% | [5] -2.55% | [6] 17.6%

COc1ccc(C#CC(=O)O)c(OC)c1
inactive: [1] -3.15% | [2] -2.1% | [3] 22.9% | [4] -30.6% | [5] -5.45% | [6] -9%

Oc1c(O)c(Cc2ccccc2)c(Cc2ccccc2)c(Cc2ccccc2)c1Cc1ccccc1
inactive: [1] 40.7% | [2] -19.8% | [3] 23.3% | [4] -44.2% | [5] -7.15% | [6] 12.8%

CCCCCCCCCCCCCCCCCC(=O)Oc1c(C(C)CC)cc([N+](=O)[O-])cc1[N+](=O)[O-] (stereo unspecified)
inactive: [1] 13.2% | [2] 25% | [3] 46.2% | [4] 2.85% | [5] 10.1% | [6] 53.9%

CCCCN=C=NCCC[N+](C)(C)C
inactive: [1] 0.4% | [2] 7.2% | [3] 0.9% | [4] 10% | [5] 2.8% | [6] 8.2%

Cc1cccc(C2=N/C(=C\c3ccc4c(c3)OC(O)O4)C(=O)O2)c1 (stereo unspecified)
inactive: [1] -1.9% | [2] 6.55% | [3] 4.95% | [4] 3.55% | [5] 7.05% | [6] -16.4%

N#CC(c1ccc(N)cc1)c1ccc(F)cc1 (stereo unspecified)
inactive: [1] 15.6% | [2] -16.8% | [3] 22.2% | [4] 27.2% | [5] -0.6% | [6] 26.2%

CC1c2c(cc(=O)n(C)c2O)C(=O)N1Cc1ccccc1 (stereo unspecified)
inactive: [1] 2% | [2] 5.75% | [3] 8.7% | [4] -2.6% | [5] 2.45% | [6] -9.4%

COc1cc2c(cc1OC)C(=O)/C(=C/c1ccccc1)CC2
inactive: [1] 6.95% | [2] -6.45% | [3] 12.2% | [4] 11.8% | [5] 37% | [6] 28.6%

CC(=O)N1Cc2cncnc2C1
inactive: [1] -0.8% | [2] 5.95% | [3] -2.5% | [4] -17.1% | [5] -0.95% | [6] 23.7%

C=C(C)[C@H]1C[C@@H](O)[C@H]2O[C@@]2(C)C1
inactive: [1] -8.05% | [2] -8.35% | [3] -25.9% | [4] -13.8% | [5] 0.8% | [6] -2.85%

O=P1(O)c2ccccc2CCc2ccccc21
inactive: [1] 10.1% | [2] -14.6% | [3] 3.7% | [4] 29.8% | [5] -11% | [6] 3.4%

CC1OCOC1C1OCOCC1OC(=O)c1ccccc1 (stereo unspecified)
inactive: [1] -5.6% | [2] -5.5% | [3] -15.2% | [4] -14.8% | [5] 25.2% | [6] -5%

Cc1noc(NC2=CC(=O)C(=O)c3ccccc32)c1C
inactive: [1] 34.8% | [2] 8.45% | [3] 40.8% | [4] 8% | [5] 28.6% | [6] 42.7%

CCN(Cc1ccccc1)C(=O)Nc1c(Cl)cccc1Cl
inactive: [1] -13.5% | [2] -30.1% | [3] 1.35% | [4] -1.5% | [5] -9.85% | [6] -4.05%

Cc1cc(=O)oc2nc(-c3ccccc3)[nH]c(=O)c12
inactive: [1] 0.3% | [2] -10.2% | [3] 3.2% | [4] -5.4% | [5] -7.15% | [6] 18.3%

Cc1ccc(S(=O)(=O)N/N=C2\CCC3CC2C3(C)C)cc1 (stereo unspecified)
inactive: [1] 1% | [2] 2.05% | [3] -14.2% | [4] -20.1% | [5] -6.05% | [6] 5.95%

COC(=O)C1OCOC2C(CO)OCOC12 (stereo unspecified)
inactive: [1] 6.8% | [2] 23.1% | [3] -1.5% | [4] -49.4% | [5] 2.8% | [6] -7.85%

CCCCCCCCCCCCCCCC(=O)OCC(=O)O
inactive: [1] 14.7% | [2] -16.4% | [3] 23.2% | [4] 10.3% | [5] 15.2% | [6] 1.3%

CC(C)OP(=O)(CCC(=O)C1(O)CCC2C3CCC4=CC(=O)CCC4(C)C3CCC21C)OC(C)C (stereo unspecified)
inactive: [1] 11.4% | [2] 4.25% | [3] 10.3% | [4] 3.25% | [5] 0.65% | [6] -8.6%

O=C(Cc1ccccc1C(=O)O)c1ccccc1
inactive: [1] -16.6% | [2] -18.6% | [3] -23.6% | [4] -24.4% | [5] -25.1% | [6] -13.3%

CCCCCCSc1nc2c([nH]1)c(=O)n(C)c(=S)n2C
inactive: [1] 2.5% | [2] -3.1% | [3] 1.35% | [4] 1.5% | [5] 13.9% | [6] 19.1%

CN(C)C=NCC(O)c1ccccc1 (stereo unspecified)
inactive: [1] 13.3% | [2] 15% | [3] 0% | [4] -3% | [5] -21.2% | [6] -22.1%

CCCCC(C=O)(CC)CCC#N (stereo unspecified)
inactive: [1] 45.1% | [2] -2.55% | [3] 46.3% | [4] -17.9% | [5] -16.1% | [6] 42.2%

N#CCCCCCCCCCC#N
inactive: [1] -18.9% | [2] -36% | [3] -47.4% | [4] 25.9% | [5] -52.5% | [6] 11.4%

O=C(Cc1ccccc1)NN1C(=O)/C(=C\c2ccc(O)cc2)SC1=Nc1ccccc1
inactive: [1] 5.5% | [2] -1.05% | [3] 28.9% | [4] 4.4% | [5] -9.75% | [6] 19.9%

Cn1c2c(c3ccccc31)CCN(CCCCN1CCc3c(n(C)c4ccccc34)C1=O)C2
inactive: [1] -0.05% | [2] -24.4% | [3] -19.3% | [4] 5.25% | [5] -5% | [6] -12.8%

O=C(NCc1cccc2ccccc12)Nc1ccccc1Cl
inactive: [1] 4.9% | [2] 36.1% | [3] 10.3% | [4] -6.55% | [5] 27% | [6] 30%

CCOC(=O)C(CO)NC(=O)c1cnc2ccccc2c1 (stereo unspecified)
inactive: [1] 16.4% | [2] 1.65% | [3] 13.1% | [4] -29.8% | [5] -30.4% | [6] 12.8%

COc1ccc2c(c1OC)C(=O)O[C@@H]2[C@H]1c2c(cc3c(c2OC)OCO3)CCN1C
inactive: [1] 5.7% | [2] -28.9% | [3] -27.8% | [4] 6.75% | [5] -7.35% | [6] 11.3%

COC(=O)CC1(C)[C@H](O)[C@H]2OC(C)(C)O[C@H]2[C@@H]1O (stereo partly specified)
inactive: [1] 7.7% | [2] -10.6% | [3] -18.2% | [4] -3.25% | [5] -7.5% | [6] 38.2%

CC(C)(CO)NO
inactive: [1] -13.7% | [2] -6.9% | [3] 3.05% | [4] -0.4% | [5] -14.3% | [6] -5.7%

CC(C)(c1ccc(O)c(Cl)c1)c1cc(Cl)c(O)c(S(=O)(=O)O)c1
inactive: [1] 10.8% | [2] 4.8% | [3] 27.2% | [4] 22.3% | [5] 1.15% | [6] -11.2%

CC(=O)OCC(NC(=O)C(N)CC(=O)O)C(=O)NCC(=O)Oc1ccc([N+](=O)[O-])cc1 (stereo unspecified)
inactive: [1] 13.9% | [2] 15.7% | [3] 11.8% | [4] 12% | [5] 1.9% | [6] 5.75%

Nc1cc(=O)c2n[nH]nc2[nH]1
inactive: [1] -29.9% | [2] 0.7% | [3] -17.1% | [4] -21.6% | [5] -14.3% | [6] -16.9%
